Assays:
Assay in all cases: log2 ratio of Biotin-Ahx-Ub-VS probe labelling (fragment/DMSO); higher = less target engagement (more negative = stronger competition), active = hit call of the paper (q ≤ 0.05, log2 ratio ≤ -1)
Conditions in all cases: compound concentration: 200 uM; treatment time: 3 h
OTUD6B = target: T1, OTUD6B (UniProt Q8N6M0)
T1 sequence (whole entry): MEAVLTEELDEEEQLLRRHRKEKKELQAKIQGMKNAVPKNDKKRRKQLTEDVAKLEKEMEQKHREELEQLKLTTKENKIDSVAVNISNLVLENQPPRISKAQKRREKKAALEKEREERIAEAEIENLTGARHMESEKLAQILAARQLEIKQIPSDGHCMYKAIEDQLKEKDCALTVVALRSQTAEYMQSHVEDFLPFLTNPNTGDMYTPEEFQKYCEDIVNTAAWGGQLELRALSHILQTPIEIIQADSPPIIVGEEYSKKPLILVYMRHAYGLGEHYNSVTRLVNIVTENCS
Summary of the method: (§1)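 Lysate from HEK293T cells, 495 µg per sample in Tris/CHAPS/IGEPAL buffer with protease inhibitors, was treated for 3 h in triplicate with fragment at 200 µM or vehicle. Biotin-Ahx-Ub-VS was next added at 0.5 µM final for 1 h. The labelled DUBs were enriched with NeutrAvidin, digested with LysC and trypsin, and run by diaPASEF LC-MS/MS, with values given as average log2 fragment/vehicle ratios by unpaired t-test on global-median-normalised Spectronaut quantities of proteins with ≥2 unique peptides.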

OTUD7B = target: T2, OTUD7B (UniProt Q6GQQ9)
T2 sequence (whole entry): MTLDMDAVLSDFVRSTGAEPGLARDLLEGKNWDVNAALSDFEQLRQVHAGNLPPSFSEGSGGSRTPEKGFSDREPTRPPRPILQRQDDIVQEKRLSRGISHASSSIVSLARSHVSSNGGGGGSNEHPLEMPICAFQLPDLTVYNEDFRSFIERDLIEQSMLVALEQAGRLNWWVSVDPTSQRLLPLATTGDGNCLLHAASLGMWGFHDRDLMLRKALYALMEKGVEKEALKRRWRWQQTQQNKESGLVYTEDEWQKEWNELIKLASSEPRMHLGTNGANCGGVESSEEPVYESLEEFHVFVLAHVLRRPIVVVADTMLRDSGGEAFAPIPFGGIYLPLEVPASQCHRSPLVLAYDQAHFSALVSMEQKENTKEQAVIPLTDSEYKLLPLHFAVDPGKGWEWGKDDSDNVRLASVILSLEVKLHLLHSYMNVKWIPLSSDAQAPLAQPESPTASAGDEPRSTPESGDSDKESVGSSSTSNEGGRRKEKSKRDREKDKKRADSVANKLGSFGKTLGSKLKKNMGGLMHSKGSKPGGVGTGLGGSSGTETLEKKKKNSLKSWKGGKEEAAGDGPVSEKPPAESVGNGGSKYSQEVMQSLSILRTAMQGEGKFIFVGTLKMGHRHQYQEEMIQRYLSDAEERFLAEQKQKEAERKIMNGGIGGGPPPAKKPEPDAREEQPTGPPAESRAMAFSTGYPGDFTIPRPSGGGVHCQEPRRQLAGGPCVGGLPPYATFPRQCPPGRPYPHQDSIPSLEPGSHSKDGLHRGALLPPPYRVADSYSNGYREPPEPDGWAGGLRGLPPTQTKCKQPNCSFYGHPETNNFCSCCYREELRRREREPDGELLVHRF
Summary of the method: as §1

PRPF8 = PRPF8 (UniProt Q6P2Q9)
Summary of the method: as §1

PSMD7 = target: T3, PSMD7 (UniProt P51665)
T3 sequence (whole entry): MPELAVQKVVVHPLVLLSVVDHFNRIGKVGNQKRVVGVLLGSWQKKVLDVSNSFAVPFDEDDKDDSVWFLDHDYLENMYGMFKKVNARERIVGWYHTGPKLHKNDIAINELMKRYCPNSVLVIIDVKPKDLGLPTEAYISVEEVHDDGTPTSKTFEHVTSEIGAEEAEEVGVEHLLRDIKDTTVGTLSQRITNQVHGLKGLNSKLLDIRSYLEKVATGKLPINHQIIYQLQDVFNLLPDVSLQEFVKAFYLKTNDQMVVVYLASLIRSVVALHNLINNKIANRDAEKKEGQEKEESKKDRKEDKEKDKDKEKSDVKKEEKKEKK
Summary of the method: as §1

UCHL1 = UCHL1 (UniProt P09936)
Chain of UCHL1 (P09936 whole entry, looked up): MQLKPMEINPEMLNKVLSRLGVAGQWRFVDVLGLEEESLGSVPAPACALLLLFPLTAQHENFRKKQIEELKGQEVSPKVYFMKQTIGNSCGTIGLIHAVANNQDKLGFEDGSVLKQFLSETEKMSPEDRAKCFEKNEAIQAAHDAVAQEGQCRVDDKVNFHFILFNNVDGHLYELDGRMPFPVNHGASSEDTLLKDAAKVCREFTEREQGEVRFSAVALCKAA
Summary of the method: as §1

UCHL3 = target: T4, UCHL3 (UniProt P15374)
T4 sequence (whole entry): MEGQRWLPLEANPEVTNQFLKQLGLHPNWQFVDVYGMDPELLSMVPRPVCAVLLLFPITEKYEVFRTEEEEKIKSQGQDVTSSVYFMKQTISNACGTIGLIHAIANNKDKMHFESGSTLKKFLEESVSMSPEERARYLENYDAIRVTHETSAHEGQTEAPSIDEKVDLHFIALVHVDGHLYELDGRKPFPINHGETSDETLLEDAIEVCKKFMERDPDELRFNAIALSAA
Summary of the method: as §1

UCHL5 = target: T5, UCHL5 (UniProt Q9Y5K5)
T5 sequence (whole entry): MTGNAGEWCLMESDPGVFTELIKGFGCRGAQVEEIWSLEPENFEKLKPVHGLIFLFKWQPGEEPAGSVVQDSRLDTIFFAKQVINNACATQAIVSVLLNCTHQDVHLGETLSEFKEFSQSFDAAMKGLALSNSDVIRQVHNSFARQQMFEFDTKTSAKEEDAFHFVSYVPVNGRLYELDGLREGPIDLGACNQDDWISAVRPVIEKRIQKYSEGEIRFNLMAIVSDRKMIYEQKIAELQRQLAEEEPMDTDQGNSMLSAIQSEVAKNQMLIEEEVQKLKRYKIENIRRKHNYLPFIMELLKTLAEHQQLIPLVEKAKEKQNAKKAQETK
Summary of the method: as §1

USP10 = USP10 (UniProt Q14694)
Chain of USP10 (Q14694 whole entry): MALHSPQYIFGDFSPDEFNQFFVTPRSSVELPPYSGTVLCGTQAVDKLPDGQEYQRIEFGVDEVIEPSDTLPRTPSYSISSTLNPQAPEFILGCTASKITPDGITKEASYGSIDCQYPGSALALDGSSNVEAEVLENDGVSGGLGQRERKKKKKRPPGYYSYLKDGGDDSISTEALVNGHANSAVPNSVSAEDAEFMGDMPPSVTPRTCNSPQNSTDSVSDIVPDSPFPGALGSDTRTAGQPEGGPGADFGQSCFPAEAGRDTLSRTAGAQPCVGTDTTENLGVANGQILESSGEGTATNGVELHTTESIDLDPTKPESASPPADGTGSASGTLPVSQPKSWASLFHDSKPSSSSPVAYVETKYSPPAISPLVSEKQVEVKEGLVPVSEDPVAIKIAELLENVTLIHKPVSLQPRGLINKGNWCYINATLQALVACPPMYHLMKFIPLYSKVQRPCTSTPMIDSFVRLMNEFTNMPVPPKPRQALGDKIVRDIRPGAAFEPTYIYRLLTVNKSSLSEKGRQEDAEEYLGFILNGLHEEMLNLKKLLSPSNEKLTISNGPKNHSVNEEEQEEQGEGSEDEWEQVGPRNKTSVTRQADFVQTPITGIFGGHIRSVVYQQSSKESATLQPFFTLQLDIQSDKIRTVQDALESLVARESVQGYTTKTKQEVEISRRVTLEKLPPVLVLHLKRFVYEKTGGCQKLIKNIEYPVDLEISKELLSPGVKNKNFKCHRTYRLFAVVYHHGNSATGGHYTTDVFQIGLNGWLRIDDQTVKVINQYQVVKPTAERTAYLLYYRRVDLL
Summary of the method: as §1

USP15 = target: T6, USP15 (UniProt Q9Y4E8)
T6 sequence (whole entry): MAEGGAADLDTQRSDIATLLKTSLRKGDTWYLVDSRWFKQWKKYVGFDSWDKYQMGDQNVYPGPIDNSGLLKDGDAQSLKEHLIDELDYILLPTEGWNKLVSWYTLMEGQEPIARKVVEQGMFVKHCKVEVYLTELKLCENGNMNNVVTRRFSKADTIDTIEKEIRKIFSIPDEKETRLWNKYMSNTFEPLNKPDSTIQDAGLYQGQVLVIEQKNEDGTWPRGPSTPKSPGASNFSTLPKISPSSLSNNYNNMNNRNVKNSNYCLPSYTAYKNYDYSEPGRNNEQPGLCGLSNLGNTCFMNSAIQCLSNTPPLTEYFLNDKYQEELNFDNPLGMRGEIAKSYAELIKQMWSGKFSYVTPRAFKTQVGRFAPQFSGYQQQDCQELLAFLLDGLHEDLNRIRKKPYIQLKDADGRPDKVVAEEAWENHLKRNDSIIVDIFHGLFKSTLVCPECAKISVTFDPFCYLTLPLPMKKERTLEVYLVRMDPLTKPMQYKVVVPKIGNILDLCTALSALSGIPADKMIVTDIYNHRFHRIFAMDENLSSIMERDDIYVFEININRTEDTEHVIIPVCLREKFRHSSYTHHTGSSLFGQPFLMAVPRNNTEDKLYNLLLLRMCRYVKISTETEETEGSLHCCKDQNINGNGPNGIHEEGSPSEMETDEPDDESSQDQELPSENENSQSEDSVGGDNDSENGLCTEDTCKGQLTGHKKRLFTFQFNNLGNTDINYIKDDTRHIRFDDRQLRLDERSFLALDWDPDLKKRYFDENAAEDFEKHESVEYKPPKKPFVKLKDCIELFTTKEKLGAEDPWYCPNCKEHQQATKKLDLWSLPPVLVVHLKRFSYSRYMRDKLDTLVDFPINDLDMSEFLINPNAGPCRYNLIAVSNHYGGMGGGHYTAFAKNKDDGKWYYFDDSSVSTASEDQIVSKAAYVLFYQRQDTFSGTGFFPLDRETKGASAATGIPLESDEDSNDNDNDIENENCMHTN
Summary of the method: as §1

USP16 = USP16 (UniProt Q9Y5T5)
Chain of USP16 (Q9Y5T5 whole entry, looked up): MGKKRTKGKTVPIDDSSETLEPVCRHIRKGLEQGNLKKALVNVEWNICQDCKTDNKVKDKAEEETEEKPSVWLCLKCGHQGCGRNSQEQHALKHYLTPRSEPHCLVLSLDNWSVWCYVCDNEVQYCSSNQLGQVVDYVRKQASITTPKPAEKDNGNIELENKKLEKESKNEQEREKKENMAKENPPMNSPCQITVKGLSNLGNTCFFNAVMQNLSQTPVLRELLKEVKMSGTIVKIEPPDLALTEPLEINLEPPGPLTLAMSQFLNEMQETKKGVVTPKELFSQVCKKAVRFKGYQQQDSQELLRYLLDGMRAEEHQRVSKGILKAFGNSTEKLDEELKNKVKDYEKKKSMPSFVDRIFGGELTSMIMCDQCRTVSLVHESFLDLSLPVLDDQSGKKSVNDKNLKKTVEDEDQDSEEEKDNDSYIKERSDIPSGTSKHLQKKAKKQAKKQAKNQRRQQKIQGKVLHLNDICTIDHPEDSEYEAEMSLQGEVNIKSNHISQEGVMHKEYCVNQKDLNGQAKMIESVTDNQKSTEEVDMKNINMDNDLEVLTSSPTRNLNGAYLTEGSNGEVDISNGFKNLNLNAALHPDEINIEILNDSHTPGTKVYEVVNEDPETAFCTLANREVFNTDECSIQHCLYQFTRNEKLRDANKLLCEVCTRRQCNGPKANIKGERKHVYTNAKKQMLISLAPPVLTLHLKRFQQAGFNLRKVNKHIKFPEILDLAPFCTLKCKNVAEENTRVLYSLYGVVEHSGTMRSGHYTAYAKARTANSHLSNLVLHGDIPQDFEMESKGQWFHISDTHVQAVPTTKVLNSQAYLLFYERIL
Summary of the method: as §1

Measured: log2 ratio of Biotin-Ahx-Ub-VS probe labelling

O=C(CCl)Nc1cc2c(cc1Cl)OCCCO2
active: UCHL1 -1.39
inactive: OTUD6B -0.0697 | OTUD7B -0.399 | PRPF8 0.00677 | PSMD7 -0.0387 | UCHL3 -0.323 | UCHL5 -0.0527 | USP10 -0.157 | USP15 -0.172 | USP16 -0.508
